Experimental data reported in PubChem BioAssay (NCATS).
Results filed as inconclusive are left out. Where a call stands in place of a potency, no number is given. The source made the active and inactive calls. The call rests on the fitted dose curve; in most records, active means well fitted inhibition curve with a large enough effect; inconclusive means small, poorly fitted or top-dose-only effect; inactive means flat fitted curve, though single readings scatter.

Test: P-glycoprotein substrates identified in KB-8-5-11 adenocarcinoma cell line, qHTS therapeutic library screen (AID 1346987); further: nearly all actives have a fitted effect of over 65% in size
Conditions: KB-8-5-11 (P-gp overexpressing) viability, CellTiter-Glo, 72 h; series mostly up to 44.5 µM
In short: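 Compounds are pinned in dose-response onto KB-8-5-11 cells (500 cells/well, colchicine-free medium) and left 72 h at 37 degree C. CellTiter-Glo luminescence then yields AC50 values.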
Potency means the concentration at half of the fitted maximal effect.

| Structure (SMILES) | Potency |
| --- | --- |
| COc1ccc(CNCC(O)COc2ccc3[nH]c(=O)ccc3c2)cc1OC (centres undefined) | inactive |
| CC(NCCCc1cccc(C(F)(F)F)c1)c1cccc2ccccc12 (centres undefined) | inactive |
| CC(C)(O)C1CC(=O)C2(C)C(CCC3(C)C(c4ccoc4)OC(=O)C4OC432)C12CCC(=O)OC2 (centres undefined) | inactive |
| COc1ccc(C2Oc3c(OC)cc(CCCO)cc3C2COC2OC(CO)C(O)C(O)C2O)cc1OC (centres undefined) | inactive |
| COc1cc(-c2cn(C3CCc4c(F)cccc4N(CC(F)(F)F)C3=O)nn2)ccc1-n1cnc(C)c1 (centres undefined) | inactive |
| O=C(c1c(F)ccc(NS(=O)(=O)N2CC[C@@H](F)C2)c1F)c1c[nH]c2ncc(-c3cnc(C4CC4)nc3)cc12 | inactive |
| CCCCCC(O)/C=C/C=O (centres undefined) | inactive |
| O=C(OCCO)c1ccccc1O | inactive |
| COc1ccc(OC)c(-c2ccc(NC(=O)c3ccncc3F)cc2)c1 | inactive |
| CCCOc1ccc2nc(NC(=O)OC)sc2c1 | 5.8 µM (active) |
| CCCN1CCC=C(c2cc(-c3ccc(C)cc3)no2)C1 | inactive |
| CN(C(=O)CO)c1c(I)c(C(=O)NCC(O)CO)c(I)c(C(=O)NCC(O)CO)c1I (centres undefined) | inactive |
| CC(=O)OC1C(=O)C2C3OCC4=C3[C@@](C)(CC[C@@H]4O)CC[C@]2(C)[C@H]1C(C)C (some centres undefined) | inactive |
| COC1=CC(=O)O/C1=C(/OC)[C@@H]1O[C@H]1c1ccccc1 | inactive |
| CCC(C)(C)OC(=O)N[C@@H](Cc1c[nH]c2ccccc12)C(=O)N[C@@H](CCSC)C(=O)N[C@@H](CC(=O)O)C(=O)N[C@@H](Cc1ccccc1)C(N)=O | inactive |
| Cc1ccc(N2CCN(CCC3NC(=O)c4ccccc43)CC2)cc1C (centres undefined) | inactive |
| CC/C=C\CC1C(=O)C=CC1(CCCCC1CCC(=O)O1)OC(C)=O (centres undefined) | inactive |
| COc1ccc([C@H]2Cc3cccc(O)c3C(=O)O2)cc1OC | inactive |
| C/C(=C(/CCO)SSCC1CCCO1)N(C=O)Cc1cnc(C)nc1N (centres undefined) | inactive |
| COC(=O)c1ccnc(-c2cc(C(=O)Nc3ccc(C4(N)CC4)cc3)ccn2)c1 | inactive |
| Cc1cc(C)nc(SCC(=O)Nc2ncc(Cc3cccc4ccccc34)s2)n1 | inactive |
| CC1(C)S[C@@H]2[C@H](NC(=O)C(C(=O)Oc3ccc4c(c3)CCC4)c3ccccc3)C(=O)N2[C@H]1C(=O)O (some centres undefined) | inactive |
| CCOC(=O)N1CCC(N2CCC[C@@H](NC(=O)c3ccccc3C)C2)CC1 | inactive |
| C1CNCCN1 | inactive |
| O=C1C(c2[nH]c3ccc(S(=O)(=O)O)cc3c2O)=Nc2ccc(S(=O)(=O)O)cc21 | inactive |
| Cc1ccc(CNc2ncnc3ccc(-c4ccc(CO)o4)cc23)o1 | inactive |
| Nc1nc2c(s1)CCN(Cc1ccc(Cl)cc1)CC2 | inactive |
| C=C1CC2OC(=O)C(=C)C2C(O)/C=C(\C)CCC1O (centres undefined) | inactive |
| C=C(C)C1CC(O)C(C)C12CC(O)C1(C)OC1C2O (centres undefined) | 3.66 µM (active) |
